The results in this text go back to PubChem BioAssay (EPA / NIEHS).

Activity calls are given as the source filed them. The calls were made as follows: active = hit-call score of the fitted dose curve at least 0.9, where 1 is the maximum; inactive = score below 0.9.

A word on the AC50: it is the concentration at which the activity in the assay is half-maximal.

Read-out in this assay: CYP2C9 (gene 1559)
Kind of assay: LTEA_HepaRG_CYP2C9: Life Technologies and Expression Analysis (LTEA) Assay for CYP2C9 using HepaRG (AID 2283484). The following applies: mRNA level, 48 h; actives raise or lower the signal. As to the method: LTEA_HepaRG is a cell based, multiplexed-readout assay that uses HepaRG, a human liver cell line, with measurements taken at 48 hours after chemical dosing on a 96-well plate.LTEA_HepaRG_CYP2C9 is one of 102 assay component(s) measured in the LTEA HepaRG cell culture assay. It is a marker of NR mediated metabolism.Data from the assay component LTEA_HepaRG_CYP2C9 was analyzed into 1 endpoint. This assay endpoint, LTEA_HepaRG_CYP2C9, was analyzed with bidirectional fitting relative to DMSO as the negative control and baseline of activity. Using a type of inducible reporter, measures of mRNA induction for gain or loss-of-signal activity can be used to understand regulation of transcription factor activity. To generalize the intended target to other relatable targets, this assay endpoint is annotated to the cyp intended target family, where the subfamily is xenobiotic metabolism.
A total of 1060 chemcials from the ToxCast library were tested in eight-point concentration-response experiments. Cell culture and cytotoxicity assays were conducted at Thermo Fisher Scientific's Custom Services facility (Madison, WI). A single lot of human HepaRG cells (Thermo Fisher Scientific, Frederick, MD) was used for the cell culture experiments. 96-well format collagen type I coated plates of human HepaRG cells were prepared using established methods. Briefly, cryopreserved HepaRG cells were thawed, plated at a density of approximately 100,000 cells/well in HepaRG Thaw, Plate, and General Purpose media (HPRG770, Thermo Fisher Scientific), and incubated for 48 hours. 0.5% DMSO was selected as vehicle control to balance the requisite need of DMSO in HepaRG cultures to maintain differentiation (for example, baseline metabolism, proportions of hepatocytes vs. cholangiocytes), while enabling further hepatic receptor pathway activation (for example, PXR and CAR) in response to chemical exposure. 48 hours after plating, the culture medium was replaced with HepaRG Serum-Free Incudtion Media. Cells were exposed to each test chemical in duplicate and maintained in CO2 incubators for another 48 hours. Chemical plates were thawed to room temperature and 200x concentrations of treatment groups were prepared. 8-point conentration-reponse curves were made with the highest exposure at 100 uM, followed by half-log dilutions, all in 0.5% DMSO. Each test plate contained variouse controls, induction positive controls (1mM phenobarbital), cytotoxicity positive controls ([…] aflatoxin B1), vehicle controls (0.5% DMSO), and total lysis controls (0.5% DMSO). Cell morphology images were taken using an Essen IncuCyte FLR automated microscope, with six 96-well plates imaged in about 24 minutes. Images were captured and exported and JPEG files. Spent culture media was transfered to black-well plates for the LDH assay, and remaining media was sorted at -80 C for later use. Cells were treated with RLT buffer and frozen until shipped for gene expression analysis. Total RNA was isolated from the cell suspension in 75 uL of Buffer RLT (Qiagen, Germantown, MD 20874) by Quintiles/Expression Analysis (Durham, NC) using a custom isolation procedure. Total RNA from each plate well was transferred to a preamplification plate. Fluidigm's 96.96 Dynamic ArrayTM (Fluidigm, Amsterdam, the Netherlands) technology was used for gene expression analyses by quantitative reverse transcription polymerase chain reaction (qRT-PCR, performed by Quintiles/Expression Analysis, Durham, NC)89. Standard TaqManTM Assays (Applied Biosystems/ThermoFisher Scientific, Foster City, CA) were used to assess the expression of 93 genes selected based on their selectivity and sensitivity to important hepatic receptors known to be modulated by environmental chemicals; importance in human hepatocyte functionality; and hepatotoxicity. […]
In the case of `CCOP(=S)(OCC)Oc1ccc2c(C)c(Cl)c(=O)oc2c1`, the molecule was classed as inactive.

On to `CCCSP(=O)(OCC)Oc1ccc(Br)cc1Cl` (stereo not given), for which the call was inactive.

With `CN1COCN(Cc2cnc(Cl)s2)C1=N[N+](=O)[O-]`, the result was inactive.

For `CCOP(=O)(NC(C)C)Oc1ccc(SC)c(C)c1` (stereo not given), the molecule was called inactive.

As for `CCNc1nc(Cl)nc(NC(C)(C)C#N)n1`, the molecule was classed as inactive.

`CN(C)C(=O)Nc1cccc(C(F)(F)F)c1`: the result was inactive.

Take `CON=C(C(=O)OC)c1ccccc1CON=C(C)c1cccc(C(F)(F)F)c1`: the result was inactive.

Turning to `Nc1c(Cl)cc([N+](=O)[O-])cc1Cl`, the AC50 is 63.8 µM (active).

With `CCc1cnc(C2=NC(C)(C(C)C)C(=O)N2)c(C(=O)O)c1` (stereo not given), the call was inactive.

Take `CCCSP(=O)(OCC)SCCC`: the outcome was inactive.

Consider `CCC(CC)Nc1c([N+](=O)[O-])cc(C)c(C)c1[N+](=O)[O-]`, for which the outcome was inactive.

Turning to `CCOC(=O)COc1cc(-c2nn(C)c(OC(F)F)c2Cl)c(F)cc1Cl`, the molecule was classed as inactive.

Turning to `C[N+]1(C)CCCCC1`, the result was inactive.

As to `CCOP(=O)(OCC)Oc1cc(C)nc(C(C)C)n1`, the molecule was classed as inactive.

Turning to `Cc1cc(C2CC2)nc(Nc2ccccc2)n1`, the result was inactive.

Take `CC1(C(=O)Nc2ccc(O)c(Cl)c2Cl)CCCCC1`: the outcome was inactive.

With `CSc1nc(NC(C)C)nc(NC(C)C)n1`, the AC50 is 85.9 µM (active).

As to `CCOP(=S)(Oc1cnc(C(C)(C)C)nc1)OC(C)C` (stereo not given), the result was inactive.

In the case of `CCCCOC(=O)c1ccccc1C(=O)O`, the molecule was classed as inactive.

`CC(C1CC1)C(O)(Cn1cncn1)c1ccc(Cl)cc1` (stereo not given): the molecule was called inactive.

For the molecule `CCCOCC(=Nc1ccc(Cl)cc1C(F)(F)F)n1ccnc1`, the AC50 is 20.3 µM (active).

Regarding `CCC(=NOC/C=C/Cl)C1=C(O)CC(C2CCOCC2)CC1=O` (stereo not given), the call was inactive.

Turning to `CC(C)N(C(=O)SCC(Cl)=C(Cl)Cl)C(C)C`, the call was inactive.

As for `CC(Oc1cccc(Cl)c1)C(=O)O` (stereo not given), the AC50 was 2.04 µM (active).

On to `COc1cccc(C(=O)NN(C(=O)c2cc(C)cc(C)c2)C(C)(C)C)c1C`, for which the outcome was inactive.

`C#CC(C)(C)NC(=O)c1cc(Cl)cc(Cl)c1`: the outcome was inactive.

Take `CNC(=O)ON=C(C)SC`: the result was inactive.

In the case of `CCCCOC(=O)[C@@H](C)Oc1ccc(Oc2ccc(C#N)cc2F)cc1`, the molecule was classed as inactive.

For `S=C1NCCN1`, the molecule was called inactive.

As for `CN(C)[C@@H]1C(=O)C(C(N)=O)=C(O)[C@@]2(O)C(=O)C3=C(O)c4c(O)cccc4[C@@](C)(O)[C@H]3[C@H](O)[C@@H]12`, the call was inactive.

Regarding `CC(=NC#N)N(C)Cc1ccc(Cl)nc1`, the call was inactive.

With `CC[C@H](C)[C@H]1O[C@]2(C=C[C@@H]1C)C[C@@H]1C[C@@H](C/C=C(\C)[C@@H](O[C@H]3C[C@H](OC)[C@@H](O[C@H]4C[C@H](OC)[C@@H](NC)[C@H](C)O4)[C@H](C)O3)[C@@H](C)/C=C/C=C3\CO[C@@H]4[C@H](O)C(C)=C[C@@H](C(=O)O1)[C@]34O)O2`, the molecule was called inactive.

With `COc1cc(OC)nc(Sc2cccc(Cl)c2C(=O)O)n1`, the outcome was inactive.

Consider `CCCOc1nn(C(=O)NS(=O)(=O)c2ccccc2C(=O)OC)c(=O)n1C`, for which the molecule was classed as inactive.

With `CNC(=O)ON=C(SC)C(=O)N(C)C`, the result was inactive.

`COP(=O)(OC)SCn1c(=O)oc2cc(Cl)cnc21`: the AC50 is 36.9 µM (active).

For the molecule `O=C(O)c1cc(Oc2ccc(C(F)(F)F)cc2Cl)ccc1[N+](=O)[O-]`, the molecule was called inactive.

Regarding `CCOP(=S)(OCC)Oc1cc(C)nc(C(C)C)n1`, the result was inactive.

For `C#CCC1=C(C)C(OC(=O)C2C(C=C(C)C)C2(C)C)CC1=O` (stereo not given), the molecule was classed as inactive.

Take `N#CSCSC#N`: the AC50 is 66.5 µM (active).
